Consider 39 compounds from PubChem BioAssay (EPA / NIEHS).

SMILES strings stand for the structures. Records with an inconclusive call do not appear. Where a structure was tested more than once in an assay, its records may differ in their call. Calls of active or inactive are those of the source. How the source made its calls: active means hit-call score of the fitted dose curve at least 0.9, where 1 is the maximum; inconclusive means response in the unintended direction; inactive means score below 0.9.

This assay can be described thus: TOX21_p53_BLA_p4_viability: Viability Assessment in the Tox21 HCT-116 p53 Agonism Beta-lactamase Assay, Phase 4 (AID 2283597).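 Further: hits lower the luminescence signal meaning cytotoxicity.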 The source says:
TOX21_p53_BLA_p4 is a cell-based, single-readout assay that uses HCT116, a human intestinal cell line, […] in a 1536-well plate.TOX21_p53_BLA_p4_viability is an assay readout measuring cellular ATP content and detected with CellTiter-Glo Luciferase-coupled ATP quantitation.TOX21_p53_BLA_p4_viability used a type of viability reporter where loss-of-signal activity can be used to understand changes in the cell viability. Furthermore, this assay endpoint can be referred to as a secondary readout, because this assay has produced multiple assay endpoints where this one serves a viability function. To generalize the intended target to other relatable targets, this assay endpoint is annotated to the cell cycle intended target family, where the subfamily is cytotoxicity.
Thawing Method: Place 14 mL of pre-warmed thaw medium into a 15 mL of conical tub. Remove the vial of cells to be thawed from liquid nitrogen and thaw rapidly by placing at 37C in a water bath with gentle agitation for 1-2 minutes. Decontaminate the vial by wiping with 70% ethanol before opening in a biological safety cabinet. Transfer the vial contents drop-wise into 14 mL of thaw medium in a sterile 15-mL conical tub. Centrifuge cells at 900 rpm for 4 minutes and resuspend in thaw medium. Transfer contents to the T75 tissue culture flask containing Thaw Medium and place flask in a humidified 37C/5% CO2 incubator. Switch to growth medium at first passage.Propagation Method: Aspirate medium, rinse once in DPBS, add 0.25% Trypsin/EDTA and swirl to coat the cell evenly. Add an equal volume of Growth Medium to inactivate Trypsin after 2-3 minutes incubation at 37C. Centrifuge cells at 900 rpm for 4 minutes and resuspend in growth medium. Cell should be passage or fed at least twice a week.Assay Protocol: Harvest cells from culture in growth medium and resuspend in assay medium. 2.2 Dispense 4000 cells/5 uL/well into 1536-well black/clear bottom plates using a Multidrop dispenser. After the cells were incubated at 37C for 5 hours, 23 nL of compounds dissolved in DMSO were transferred to the assay plate by a PinTool resulting in a 217-fold dilution. Incubate the plates for 16 hours at 37C, 5% CO2. Add 1 uL of 6X LiveBLAzer FRET B/G (CCF4-AM) Substrate Mixture to each well using a BioRAPTR dispenser and incubate the plates at room temperature for 2 hours. Measure fluorescence intensity at 460 and 530 nm emission and 405 nm excitation by an Envision detector. Data is expressed as the ratio of 460nm/530nm emissions. Add 4 uL of Cell-titer Glo to each well using BioRAPTR and incubate the plates at room temperature for […]. For cell viability readout that measures cytotoxicity, 4 ul/well of CellTiter-Glo reagent was added into the assay plates using a Flying Reagent Dispenser. After 30 min incubation at room temperature, the luminescence intensity in the plates was measured using a ViewLux plate reader.
With `O=C1OC2(c3cc(Br)c(O)cc3Oc3c2cc(Br)c(O)[c]3[Hg])c2ccccc21` (stereo not given), the call was inactive.

Consider `CN1[C@@H]2CC[C@H]1CC(O)C2` (stereo not given in full), for which the compound was classed as inactive.

The term AC50 denotes the midpoint of the concentration-response curve, whichever way the signal moves. Take `[O]=[Cr](=[O])([OH])[O][Cr](=[O])(=[O])[OH]`: the half-maximal activity concentration (AC50) was 18.4 µM (active) [middle of 4 runs]. `CC1(C)S[C@@H]2[C@H](N)C(=O)N2[C@H]1C(=O)O`: the compound was called inactive. Same read-out and setting: the entry for `C#CCOC(C(=O)OCCN(C)C)(c1ccccc1)c1ccccc1` is “inactive”. On the same count and under the same terms, the entry for `O=C(O)c1cc(Cl)ccc1Cl` is “inactive”.

As to `CSc1ccc(C(=O)C(C)(C)N2CCOCC2)cc1`, the compound was classed as inactive. Consider `F/C(COc1ccc2c(c1)[nH]c1ccccc12)=C1/CN2CCC1CC2`, for which the AC50 was 27.3 µM (active). Regarding `CCC[CH2][Sn]([CH2]CCC)([O]C(C)=O)[O]C(C)=O`, the result was inactive.

Regarding `Cc1cc(OC(=O)N(C)C)nn1C(=O)N(C)C`, the call was inactive. Turning to `CCCCCCI`, the result was inactive. For `O=C1CN=C(c2ccccc2)c2cc(Cl)ccc2N1`, the outcome was inactive. Turning to `C=C(Cl)CCl`, the call was inactive.

Turning to `S=C=S`, the call was inactive. Still for that read-out and setting: the value for `N=C(N)[Se]` was “inactive”; that for `BrCCc1ccccc1` was “inactive”; that for `CCOP(=O)(OCC)OCC` was “inactive”.

On to `CC(=O)OCC(=O)[C@H]1CC[C@H]2[C@@H]3CC[C@H]4C[C@H](O)CC[C@]4(C)[C@H]3C(=O)C[C@]12C`, for which the compound was called inactive. On the same count and under the same terms, the value for `C[C@H](CN1CCOCC1)C(C(=O)N1CCCC1)(c1ccccc1)c1ccccc1` was “inactive”; that for `CN(C)N` was “inactive”. Same read-out and setting: the value for `CC(=O)[C@H]1CC[C@H]2[C@@H]3CC[C@H]4C[C@](C)(O)CC[C@]4(C)[C@H]3CC[C@]12C` was “inactive”; that for `ClC(Cl)(Cl)Br` was “inactive”. `CON(C)C(=O)Nc1ccc(Br)cc1`: the compound was called inactive. As to `N[C@@H](Cc1ccc(Oc2cc(I)c(O)c(I)c2)c(I)c1)C(=O)O`, the call was inactive.

In the case of `C(COCC1CO1)OCC1CO1` (stereo not given), the call was inactive. As for `CCC[CH2][Sn]([CH2]CCC)([CH2]CCC)[O][Sn]([CH2]CCC)([CH2]CCC)[CH2]CCC`, the half-maximal activity concentration (AC50) was 0.668 µM (active). In the case of `C=CC(C)=O`, the outcome was inactive.

Regarding `COP(N)(=S)Oc1ccccc1C(=O)OC(C)C` (stereo not given), the compound was classed as inactive. As for `COC(C)(C)CCC[C@H](C)C/C=C/C(C)=C/C(=O)OC(C)C`, the outcome was inactive. The same measure, in the same setting: the value for `Oc1ccc2c3c1O[C@H]1[C@@H](O)CC[C@@]4(O)[C@@H](C2)N(CC2CCC2)CC[C@]314` was “inactive”; that for `Nc1cc(Cl)cc(Cl)c1` was “inactive”. Consider `CC(C)(c1cc(Cl)c(O)c(Cl)c1)c1cc(Cl)c(O)c(Cl)c1`, for which the compound was called inactive and the AC50 is 62.3 µM (active). On to `CCOP(=O)(OCC)SCCSCC` (tested in a mixture with another compound), for which the compound was called inactive.

Consider `COc1ccc2c3c1O[C@H]1[C@@H](O)C=C[C@H]4[C@@H](C2)N(C)CC[C@@]341`, for which the result was inactive. On to `COC(=O)[C@@H]1[C@H]2CC[C@@H](C[C@H]1OC(=O)c1ccccc1)N2C`, for which the compound was called inactive. Take `CC(C)OC(=O)C(O)(c1ccc(Cl)cc1)c1ccc(Cl)cc1`: the half-maximal activity concentration (AC50) is 67.4 µM (active). As for `CC(C)Br`, the compound was classed as inactive. Turning to `O=C1CN(O)C(c2ccccc2)=c2cc(Cl)ccc2=N1`, the compound was called inactive. Same read-out and setting: the value for `CN[C@]1(c2ccccc2Cl)CCCCC1=O` was “inactive”.
